Experiments:
Experiment in all cases: PBM binding z-score (relative to random genomic background probes); higher = stronger binding; sequences stand for … in GC…GCGATTGACAGCGTAGAATGAAGG
[1] = tested on: RARg:RXRa (NR concentration 270 nM, RXRa partner concentration 90 nM)
Method in brief: (§1)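 Antibodies against each partner of ligand-free nuclear receptor dimers (one per run) detected binding on custom Agilent 4×180K protein-binding microarrays after 1 h incubation. The double-stranded probes had 34-nt variable regions carrying direct-repeat seeds, single-nucleotide variants, half-site ablations and random human genomic background sequences. Binding z-scores, from regression-normalized fluorescence, use the random background probes as reference.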

[2] = tested on: RARg homodimer (NR concentration 270 nM)
Method in brief: as §1

[3] = tested on: RXRa DBDmut IVT, anti-RXR (DBD mutation: RXRa K156A/R161A, NR concentration 90 nM)
Method in brief: as §1

[4] = tested on: RXRa homodimer (NR concentration 180 nM)
Method in brief: as §1

[5] = tested on: THRa:RXRa (NR concentration 90 nM, RXRa partner concentration 90 nM)
Method in brief: as §1

[6] = tested on: THRa homodimer (NR concentration 90 nM)
Method in brief: as §1

[7] = tested on: VDR homodimer (NR concentration 270 nM)
Method in brief: as §1

| Sequence | PBM binding z-score [1] | PBM binding z-score [2] | PBM binding z-score [3] | PBM binding z-score [4] | PBM binding z-score [5] | PBM binding z-score [6] | PBM binding z-score [7] |
| --- | --- | --- | --- | --- | --- | --- | --- |
| TAGCCTAGGTCATGGGCCAGTGTACCACGCGAAC | 4.41 | 4.65 | 0.252 | 3.76 | 3.13 | 1.23 | 0.706 |
| AATACAGGGTAACTAGGCCAGAGTAGGTACGAAT | 0.64 | 0.567 | -0.0804 | 0.664 | 0.631 | -0.0802 | 0.108 |
| ATATGTAGGTTAAGCGTCATTCAGGTTGGTTCGC | 0.863 | 0.763 | 0.559 | 1.15 | 0.543 | 0.263 | 0.378 |
| ATATGTAGGTTAGCTGAGGTCATTCAGACTAGGC | 3.95 | 3.72 | 1.9 | 4.53 | 5.33 | 4.38 | 5.55 |
| CGTCCAAAGTCAAAGGTCAGTGAAGAGATGACGG | 4.93 | 5 | 0.813 | 5.96 | 2.81 | 0.117 | 0.98 |
| AATAAAGGGTCATCGTAGGCCAGAGTACGCACAG | 6.49 | 6.51 | 3.4 | 6.51 | 4.49 | 0.425 | 3.62 |
| GCTGCTAGGTCAACTGATGGTCAACTAAAGCTCG | 5.53 | 5.66 | 1.57 | 2.94 | 2.91 | 1.01 | 0.0813 |
| CAAACTAGGTCAAGAGGTCAAAGTTCGCTTCCCG | 8.33 | 7.43 | 3.49 | 8.33 | 4.67 | 2.78 | 5.53 |
| AGTCAAAGTTCAGGACGAGGTAACGTTAAGCACG | 4.79 | 4.82 | 3 | 2.87 | 3.83 | 1.82 | 2.56 |
| ATATGTAGGTTAGCTGGGGTCATTCACACTAGGC | 4.14 | 3.12 | 1.95 | 5.25 | 5.01 | 3.56 | 5.37 |
| TCTATTAGTTGATTAGGGCAACCGAAACAGCGGA | 0.66 | 0.733 | 1.18 | 0.678 | 0.697 | 0.563 | 0.736 |
| TGTATGAGGTTAAAGATCAGGGAACGTGGCGTCG | 2.79 | 1.99 | 1.22 | 4.35 | 2.84 | 1.01 | 1.19 |
| TATACAAGGTCAAAGGCCAGAGTACGAATGTCGA | 6.25 | 6.16 | 2.92 | 6.51 | 3.86 | 2.1 | 2.78 |
| TAGCCTAGGTCATGCGGGACAGTATAGTGTCGGC | 3.95 | 4.49 | 0.879 | 3.05 | 3.04 | 0.939 | 1.16 |
| CCTACTGGGCCTAAGGTCATTGATTCCAATGCTC | 3.16 | 2.83 | 1.17 | 3.44 | 3.88 | 4.55 | 2.68 |
| ATCGAAAGGTCTAAGGTGAGTATACCCACCCGAA | 1.27 | 1.29 | -0.301 | 1.25 | 2.28 | 1.67 | 0.152 |
| CGAACGAGGTCATTGACAGGACAGTGAATAGTAA | 7.11 | 6.33 | 4.84 | 7.11 | 4.06 | 2.45 | 5.66 |
| ACGCGGAGGACAAAGGTCAGAGCTACGCCAGTGA | 6.23 | 5.34 | 0.687 | 5.4 | 3.38 | 0.463 | 0.908 |
| TCTAGTTGGTCACGGAGGACACACACGACGGGTA | 1.55 | 2.32 | 0.501 | 0.864 | 1.83 | 1.27 | 0.76 |

| Sequence | PBM binding z-score [1] | PBM binding z-score [2] | PBM binding z-score [3] | PBM binding z-score [4] | PBM binding z-score [5] | PBM binding z-score [6] | PBM binding z-score [7] |
| --- | --- | --- | --- | --- | --- | --- | --- |
| TGTCAATGTTCAAAGGTAACGTAAGTATCCACAC | 0.811 | 0.759 | -0.404 | 0.776 | 1.24 | -0.064 | -0.453 |
| AGAATGAGGTTACTAAAGATCAGGGAAACGCTTG | 1.61 | 1.25 | 0.94 | 1.59 | 2.19 | 0.398 | 0.00246 |
| GCTAGTTGGTCAGTAAAATGTCACACACCGGTCG | 0.584 | 0.697 | 0.121 | 0.272 | -0.216 | -0.123 | 0.162 |
| CGAACTAGGTCACCCAGGACAGTGAATACATTGA | 4.24 | 5.04 | 2.03 | 3.13 | 3.66 | 2.18 | 1.89 |
| CGTCTAAGGTCATAGGAGGTCAGTGAAGACAGAT | 7.35 | 7.8 | 4.42 | 7.22 | 5.51 | 4.81 | 4.89 |
| AGAATGAGGTTAAGTTCAGGGAAACAGAATACAT | 3.41 | 2.98 | 2.38 | 3.6 | 3.34 | 1.48 | 3.44 |
| CGTCCGAGGTCATAGGAGGTCAGTGAAGACAGAT | 7.12 | 7.76 | 4.48 | 7.49 | 5.37 | 3.58 | 5.17 |
| TCTTGTAGATCAACAGGAGGTTAATAAAGATCGA | 0.776 | 0.301 | 0.161 | 1.03 | 0.904 | -0.0853 | -0.179 |
| AGCGAAAGGTCGAGGTGAGTATAGAGAAAGGGAA | 4.32 | 4.24 | 0.946 | 4.46 | 2.89 | 0.747 | 0.467 |
| AGAATGAGGTCACCAAAGATCAGGGAAACGCTTG | 6.82 | 7.16 | 4.12 | 7.51 | 4.63 | 3.75 | 3.69 |
| ACTAGTTGGTCAGCTGAGGTCACACCCAATTCGG | 3.85 | 3.86 | 1.34 | 3.47 | 5 | 4.84 | 2.67 |
| GCTTACGGGTCCAAGGTTATAGCATGAATAGAAT | 0.631 | 0.599 | 2.18 | 0.914 | 1.34 | 0.551 | 1.97 |
| ATCAAAAGGTCGAGGTGAGTATAGAGAAAGGGAA | 4.7 | 4.98 | 1.28 | 4.83 | 3.11 | 1.26 | 1.18 |
| AGTCAAACTTCAGGACGAGGTAACGTAAAGCACG | 0.505 | 0.586 | -0.343 | 0.511 | 2.44 | 1.77 | -0.0917 |
| CAAACTAGGTCACAGTGGTCAAAGTCCGTGCGTA | 4.19 | 5.18 | 1.51 | 3.32 | 3.17 | 1.43 | 1.23 |
| CGTCCAAGGACAATGCTAGGTCAGTGAAAGCATT | 1.34 | 1.85 | 0.603 | 0.146 | 2.91 | 1.91 | 0.161 |
| CTATGTAGGTTAGGGGGGTCATTCAGTTTGAAAG | 5.7 | 4.91 | 3.23 | 5.83 | 4.21 | 3.25 | 6.97 |
| CGTCAAAGTTCAACTGAGGTAACGTAAAGCACGC | 6.11 | 6.84 | 4.76 | 5.4 | 5.27 | 1.89 | 4.07 |
| CCTACTGGGCCATTCAGAGGGCATTGATCATATG | 1.43 | 0.891 | -0.189 | 0.134 | 0.0655 | -0.325 | 0.582 |

| Sequence | PBM binding z-score [1] | PBM binding z-score [2] | PBM binding z-score [3] | PBM binding z-score [4] | PBM binding z-score [5] | PBM binding z-score [6] | PBM binding z-score [7] |
| --- | --- | --- | --- | --- | --- | --- | --- |
| TACCCTAGGTCATGGGCCAGTATACCACGCGAAC | 4.53 | 4.92 | 0.55 | 4 | 3.26 | 2.22 | 1.35 |
| CGAACTAGGTCAAGGCCAGTGAATCTCCGCACGC | 3.79 | 4.63 | 1.47 | 2.73 | 3.12 | 0.958 | 0.111 |
| GGAACGAGGTCAAGTTGATAGCAGAGTTTGATGG | 6.84 | 7.08 | 4.6 | 7.65 | 4.27 | 2.78 | 5.11 |
| ATCGAAAGGTCGAAGGTGCGTATACCCACCCGAA | 3.93 | 3.91 | 1.37 | 4.23 | 1.66 | -0.362 | 0.858 |
| CGTCCAAGGTCAGCGGGTCAGTGAAAGCGACGTG | 6.32 | 6.61 | 2.67 | 4.98 | 3.74 | 2.34 | 1.76 |
| CCTACTGGACCAAGGTCATTGATCAGTCAAAGCA | 3.7 | 2.94 | 1.91 | 3.39 | 3.43 | 2.69 | 3.61 |
| AGAATGAGGTCAAGATCAGGGAAACAGAATACAT | 6.53 | 6.24 | 4.15 | 6.66 | 4.29 | 2.98 | 3.31 |
| CCTACTGGGCCAAAAAGTTCATTGATGCCGATAA | 1.48 | 1.8 | 1.51 | 0.748 | 0.849 | -0.23 | 4.38 |
| TAGCCTAGGTCATGCGGGCCAATATAGTGTCGGC | 3.98 | 4.36 | 0.554 | 3.1 | 3.14 | 0.979 | 0.902 |
| TTACCAAGGTCAAGGTCGTTGATCCCTCTGTAGA | 6.48 | 6.91 | 3.27 | 6.84 | 4.38 | 3.6 | 4.9 |
| CAAACTAGGTCACTAAAGGTCAAAGTCGAATGAC | 7.43 | 7.86 | 2.41 | 7.61 | 5 | 2.19 | 3.72 |
| CGTCAAACTTCAACTAAGGTAACGTAAAGCACGC | 0.289 | 0.43 | 0.617 | 0.424 | 2.4 | 1.98 | 0.47 |
| CCGAGGAGGTTACGAGGGGGCATTCAGTGCGAAT | 4.21 | 3.17 | 2.24 | 3.28 | 4.49 | 0.537 | 3.87 |
| ATATGTAGGTTGGGGTCATTCAGAAAGTAGGGAA | 5.15 | 3.36 | 3.69 | 7 | 4.34 | 3.84 | 6.23 |
| ATTTGTAGGTTACATCCGGGTCATTCAGGCTATG | 4.18 | 2.41 | 1.3 | 3.47 | 3.85 | 3.39 | 4.18 |
| AGTCAAAGTGCATCTAGGTAACGTAAGATATGCT | 1.07 | 1.23 | 1.55 | 0.663 | 1.31 | -0.154 | 0.36 |
| CCTAGTTGTTCAGGAGGTCACACACCGGATATGA | 4.48 | 4.35 | 1.15 | 4.73 | 3.62 | 2.81 | 3.5 |
| ATCGAAAGGTCCACGAGGTGAGTATACACCGTTT | 1.13 | 1.3 | 0.571 | 0.952 | 1.96 | 0.835 | 0.691 |

— the supplement of paper PMC6555819
